Activity (quench increase) data for 74 compounds are collected here from PubChem BioAssay AID720511 (Broad Institute, 2013).

In all, about 350,000 compounds went through this assay and about 1,300 (0.37%) were called active. The entries come from a sample that favours actives as a whole. A number with no mark means an inactive call.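 How the source made its calls: active means mean added fluorescence quench of at least 8% versus neutral control, with both replicates also reaching 8%; inconclusive means only one of the mean or replicate conditions met; inactive means mean below 8% and not both replicates reaching 8%.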

The test is described as follows: F508del CFTR correction, initial screen, CFBE line, single point (AID 720511).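 Further: cells transiently co-express mutant CFTR-F508del with the halide-sensitive YFP; corrector assay measuring rescue of mutant channel to the surface after 24 h compound exposure.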 Particulars: CFBE cells, YFP halide quenching, at 7.58 µM, hits give high values, % fluorescence drop versus neutral controls, stimulated with forskolin plus potentiator P3.
As to `Cc1cccc(C(=O)OCC(=O)NCC(C)C)c1O`, the activity (quench increase) is 0.752%.
With `Cc1noc(C)c1C(=O)NCC1COc2ccccc2O1` (centres undefined) the figure was 19.3% (active); with `COc1ccc2c3c(n(C)c2c1)[C@@H](CO)N(Cc1ccncc1)CC31CN(C(=O)Nc2cccc(F)c2)C1`, -1.9%.
With `C[C@@H](NC(=O)[C@@H]1[C@@H](CO)[C@@H]2Cn3c(ccc(C4=CCCCC4)c3=O)[C@@H]2N1C)c1ccccc1` the figure was 1.82%; with `C=CCNc1nc(Nc2ccc(Cl)cc2)nc(OC)n1`, 1.27%; with `CC(=O)Nc1cccc(-c2ccnc3c2CC(C)(C(=O)NCc2ccco2)O3)c1` (centres undefined), 7.38%.
Next, `Cc1ccc(CN(C)CC(=O)Nc2cccc([N+](=O)[O-])c2)o1`: 10.1% (active).
In the case of `COc1ccc(/C=C2\CCc3ccccc3C2=O)c(OC)c1OC`, the activity (quench increase) was -2.36%.
With `O=C(C[C@H]1C[C@@H]2c3cc(NC(=O)c4ccc5c(c4)OCO5)ccc3O[C@@H]2[C@@H](CO)O1)NCCN1CCCCC1` the figure was 0.031%.
Next, `COc1cccc(S(=O)(=O)N[C@H]2C=C[C@@H](CC(=O)NCc3ccc(F)cc3)O[C@@H]2CO)c1`: -1.9%; `CCOC(=O)c1c(NC(=O)CN2C(=O)NC3(CCC(C)CC3)C2=O)sc(C)c1CC` (centres undefined): 8.23% (active).
Next, `CNC(=O)C[C@@H]1CC[C@@H]2[C@@H](COc3ccc(NC(=O)c4ccc5c(c4)OCO5)cc3C(=O)N2C)O1`: 0.442%; `CCC(=O)Nc1ccc2c(c1)C(=O)N(C)[C@@H]1CC[C@@H](CC(=O)NCc3ccccc3Cl)O[C@H]1CO2`: -0.213%; `Cc1ccc2[nH]c(=O)c(CC(=O)O)c(-c3ccccc3)c2c1`: -4.85%.
Take `O=S(=O)(Cc1ccc(Cl)cc1Cl)c1ccc(Cl)cc1`: the activity (quench increase) is 12.1% (active).
With `CCCC#Cc1ccc2c(c1)O[C@@H](CN(C)CC1CC1)[C@@H](C)CN([C@H](C)CO)S2(=O)=O` the figure was 2.53%; with `COc1ccc(/C=N/N=C2/C(=O)Nc3ccccc32)cc1O`, -1.27%; with `CCCNC(=O)Nc1ccc2c(c1)C(=O)N(C)C[C@H](OC)[C@H](C)CN(Cc1cccnc1)[C@@H](C)CO2`, -2.17%.
In the case of `O=C(C[C@H]1CC[C@H]2[C@@H](COC[C@@H](O)CN2C(=O)c2ccc3c(c2)OCO3)O1)NC1Cc2ccccc2C1`, the activity (quench increase) was 3.06%.
Next, `Cc1nnc(NC(=O)CSc2nccn2-c2cccc(C)c2C)s1`: 8.52% (active); `COc1cc(C(=O)NCc2cc3cc(Cl)ccc3n2C)cc(OC)c1OC`: 2.35%; `CCOC(=O)c1c(NC(=O)C2CC=CCC2C(=O)O)sc(C)c1CC` (centres undefined): 0.585%.
With `COCC(=O)Nc1ccc2c(c1)OC[C@@H](C)N(CCc1ccccc1)C[C@H](C)[C@@H](OC)CN(C)C2=O` the figure was -4.64%.
Next, `CCc1c(C)nc2c(-c3ccccc3)c(C)nn2c1Nc1ccc(NC(C)=O)cc1`: 0.439%; `Oc1cccc(/C=N/Nc2ccc(Cl)nn2)c1O`: 13.3% (active); `O=C1CN(S(=O)(=O)Cc2ccccc2)C[C@@H]2[C@@H](c3ccc(C#Cc4ccccc4)cc3)[C@@H](CO)N12`: 7.93%.
As for `CCC(=O)N1C[C@@H](C)[C@@H](OC)CN(C)C(=O)c2ccc(NC(=O)Nc3ccccc3)cc2OC[C@H]1C`, the activity (quench increase) was -0.0305%.
Next, `COc1ccc2[nH]c3c(C)c4cc[n+](C)cc4c(C)c3c2c1`: 12.8% (active); `CCCNC(=O)[C@@H]1[C@@H](CO)[C@@H]2Cn3c(ccc(/C=C/c4ccccc4)c3=O)[C@H]1N2CCC`: 3.14%; `O=C(C1CCC1)N1CC(=O)N2[C@H](C1)[C@@H](c1ccc(-c3ccccc3F)cc1)[C@@H]2CO`: 1.31%.
Next, `COc1cc(/C=N/NC(=O)c2cc(-c3ccccc3C)nc3ccccc23)cc(OC)c1O`: -3.23%.
With `CCCNC(=O)[C@@H]1[C@@H](CO)[C@@H]2Cn3c(ccc(C4=CCCCC4)c3=O)[C@H]1N2CCC` the figure was 0.001%; with `N#C[C@@H]1[C@@H](c2ccccc2)[C@H](CO)N1C(=O)c1cc(Cl)cc(Cl)c1`, -2.95%.
With `COCCCNc1ccn2nc(-c3ccc(CC(C)C)cc3)cc2n1`, the activity (quench increase) was 2.65%.
With `CCOc1ccc(NC(=O)c2ccc(NC(=O)CN3C(=O)C(=O)N(CC(C)C)C3=O)cc2)cc1` the figure was 9.37% (active).
Next, `COc1ccc(-c2c(C)cc3oc(=O)cc(-c4ccccc4)c3c2C)cc1C=O`: 0.386%; `CN1C(=O)c2cc(NC(=O)Nc3ccccc3Cl)ccc2OC[C@H]2O[C@@H](CC(=O)O)CC[C@H]21`: 2.42%; `Oc1ccc(/C=N/Nc2nc(-c3ccccc3F)nc3ccccc23)c(O)c1`: 12.3% (active).
As for `C[C@H]1CN([C@@H](C)CO)C(=O)Cc2cc(NS(=O)(=O)c3cn(C)cn3)ccc2O[C@H]1CN(C)C(=O)Nc1ccc(F)cc1`, the activity (quench increase) is 2.2%.
Next, `CC1CCCCN1CCCNc1ccc(C(CC(N)=O)NC(=O)c2ccccc2)cc1[N+](=O)[O-]` (centres undefined): -1.78%; `Cc1ccc(Cl)c(OCC(=O)N2CCc3ccccc3C2)c1`: 0.464%.
With `COc1ccc(NC(=O)C2(C)Cc3c(-c4cccc(NC(C)=O)c4)ccnc3O2)cc1` (centres undefined) the figure was 9.41% (active); with `C[C@H]1CCCCO[C@@H](CN(C)Cc2ccccc2)[C@@H](C)CN([C@@H](C)CO)C(=O)c2cc(NC(=O)CCCN(C)C)ccc2O1`, -1.18%.
Next, `C[C@H]1CN([C@@H](C)CO)S(=O)(=O)c2ccc(C3=CCCCC3)cc2O[C@@H]1CN(C)Cc1ccccc1`: -0.755%.
For `COc1ccc2c3c(n(C)c2c1)[C@@H](CO)N(CC1CC1)CC31CCN(C(=O)c2cccc(F)c2)CC1`, the activity (quench increase) was -0.0985%.
With `COc1ccc(OC)c(/C(C)=N\NC(=O)c2cc3cc(Cl)ccc3n2C)c1` the figure was 14.1% (active); with `C[C@@H]1CN([C@H](C)CO)C(=O)c2cccc(NC(=O)Nc3cccc4ccccc34)c2O[C@@H]1CN(C)C(=O)Nc1ccc(F)cc1`, 1.61%.
With `O=C(C[C@@H]1C=C[C@@H](NS(=O)(=O)c2ccccc2)[C@@H](CO)O1)NCc1ccccc1F` the figure was -1.3%; with `COc1ccc(C(=O)N/N=C(\C)CC(=O)Nc2ccc(Cl)cn2)cc1`, 0.068%; with `CCCC(=O)Nc1ccc2c(c1)OC[C@H](C)N(S(=O)(=O)c1cn(C)cn1)C[C@@H](C)[C@H](OC)CN(C)C2=O`, -4.43%.
Turning to `CCCN(C)C[C@@H]1Oc2ncc(-c3ccccc3F)cc2C(=O)N([C@@H](C)CO)C[C@@H]1C`, the activity (quench increase) was -1.56%.
Consider `C[C@H](CO)N1C[C@H](C)[C@H](CN(C)Cc2ccc(C(F)(F)F)cc2)Oc2ccc(NS(C)(=O)=O)cc2C1=O`, for which the activity (quench increase) is 3.24%.
Next, `O=C(C[C@H]1C[C@@H]2c3cc(NC(=O)CC4CC4)ccc3O[C@@H]2[C@H](CO)O1)NCc1ccccn1`: -1.26%; `C[C@@H]1CCCCO[C@@H](CN(C)CC2CC2)[C@@H](C)CN([C@H](C)CO)C(=O)c2cc(NC(=O)Nc3cccc4ccccc34)ccc2O1`: -0.347%.
Next, `Cc1ccc(S(=O)(=O)N[C@@H]2CC[C@H](CCn3cc(-c4cccc(F)c4)nn3)O[C@@H]2CO)cc1`: -2.65%; `O=C(NCC1COc2ccccc2O1)C1(c2ccccc2)CCCC1` (centres undefined): 1.14%; `C[C@H](CO)N1C[C@H](C)[C@H](CN(C)S(=O)(=O)c2ccc(Cl)cc2)Oc2c(NS(C)(=O)=O)cccc2C1=O`: 1.05%.
Next, `O=S(=O)(NC1CC1)c1ccc(Cl)cc1`: 0.433%; `Cc1cccc(CNS(=O)(=O)c2ccc(-c3cnc(C4CC4)o3)cc2)c1`: 2.12%.
Consider `CC1(C(=O)NCc2ccco2)Cc2c(-c3ccc4c(c3)OCO4)ccnc2O1` (centres undefined), for which the activity (quench increase) is 8.09% (active).
Next, `CN(CC(=O)Nc1ccc(Cl)cc1)C(=O)CNC(=O)c1ccc2ccccc2c1`: -7.73%; `CS(=O)(=O)N1C[C@@H](O)COC[C@@H]2O[C@H](CC(=O)NC3Cc4ccccc4C3)CC[C@H]21`: -1.79%.
Next, `Cc1c(CCC(=O)O)c(=O)oc2cc(OCc3ccc(Br)cc3)ccc12`: 0.947%.
With `COc1ccc(S(=O)(=O)Nc2ccc3c(c2)C(=O)N([C@H](C)CO)C[C@H](C)[C@@H](CN(C)Cc2ccc(-c4ccccc4)cc2)O3)cc1` the figure was 1.93%; with `CCCC(=O)Nc1nc2ccc(NC(=O)c3c(F)c(F)c(OC)c(F)c3F)cc2s1`, 13.3% (active).
On to `Nc1c(Cl)cc(S(N)(=O)=O)cc1S(N)(=O)=O`, for which the activity (quench increase) was -0.405%.
With `NS(=O)(=O)c1cc(Cl)c(Cl)c(S(N)(=O)=O)c1` the figure was 9.04% (active); with `Cc1c(CCC(=O)O)c(=O)oc2c(C)c(OCc3ccccc3Cl)ccc12`, 9.04% (active).
Next, `C[C@@H]1CN([C@@H](C)CO)S(=O)(=O)c2ccc(C#Cc3ccccc3)cc2O[C@@H]1CN(C)C(=O)Nc1ccccc1`: 3.03%; `COc1ccc2c3c([nH]c2c1)[C@H](CO)N(C(=O)c1ccccc1)CC31CN(C(=O)Nc2cccc(F)c2)C1`: 0.989%.
Next, `CCS(=O)(=O)Nc1ccc2c(c1)C(=O)N(C)[C@H]1CC[C@@H](CC(=O)Nc3ccccc3)O[C@H]1CO2`: -3.46%; `O=C(NCCC1CCCCN1S(=O)(=O)c1ccc(F)cc1)C(=O)NC1CC1` (centres undefined): 3.1%; `C[C@H](NC(=O)C[C@@H]1C[C@@H]2c3cc(NS(=O)(=O)c4ccc(F)cc4)ccc3O[C@@H]2[C@@H](CO)O1)c1ccccc1`: 0.793%.
Regarding `Cc1ccc(S(=O)(=O)N[C@H]2CC[C@@H](CC(=O)N3CCc4ccccc4C3)O[C@H]2CO)cc1`, the activity (quench increase) is -3.27%.
